Screens deposited in PubChem BioAssay by National Center for Advancing Translational Sciences (NCATS).
Shiga toxin inh: Shiga toxin inhibition; inhibition, % at 38.7 µM; AID 2315; Vero cells, Shiga toxin protein synthesis inhibition reporter; 290,000 compounds, 9.2% hits; in the data active = inhibition mostly above about 28%, no sharp cut-off; inactive = mostly below about 43%; also: 0% is about no effect
AMA1-RON2 inh: disrupts binding of P. falciparum AMA1 to RON2; 360,000 compounds, 0.2% hits; AID 720542; Potency, µM (doses to about 58.2 µM), for the others: top-dose activity change, negative = inhibition, usual class: inhibitors; AlphaScreen AMA1-biotinylated RON2 peptide binding; active = well fitted inhibition curve with a large enough effect; inconclusive = small, poorly fitted or top-dose-only effect; inactive = no such curve, though single readings can be large or run the other way;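 also: potency is read from the fitted curve at half-maximal effect; 0% = vehicle wells and -100% = peptide control; nearly all actives have a fitted effect of over 45% in size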
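AMA1 (3D7) with his tag at 25 nM final met compounds first, then biotinylated RON2 peptide at 25 nM; detection used donor plus acceptor beads, 10 µg/mL apiece, read by AlphaScreen after 30 min at room temperature.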
MARV entry inh: inhibitors of Marburg virus binding or cell entry; Marburg virus pseudotyped entry inhibition, cell reporter; Potency, µM (series often up to 37.8 µM), for inactives: at the highest dose activity change, negative = inhibition, hits mostly inhibitors; 300,000 compounds, 1.8% hits; AID 540276; calls by dose curve; tested in HEK293 cells; also: potency is read from the fitted curve at half-maximal effect; % is scaled to controls: 0 for no effect and ±100 for the full control effect
LASV entry inh: Lassa virus entry inhibition | Lassa virus pseudotype entry inhibition, cell reporter | Potency, µM (series often up to 37.9 µM), without a hit: top-dose activity change, negative = inhibition, most hits filed as inhibitors | 300,000 compounds, 1.2% hits; calls by dose curve; tested in HEK293 cells; also: potency is read from the fitted curve at half-maximal effect; % is scaled to controls: 0 for no effect and ±100 for the full control effect; nearly all actives have a fitted effect of over 50% in size
Cycloheximide cs: counter-screen hit for Shiga toxin inhibitors, cycloheximide | max response, % | cell reporter, cycloheximide protein synthesis inhibition counterscreen | 300,000 compounds, 12% hits | AID 2314; in the data active = max response mostly above about 13%, no sharp cut-off; inactive = mostly below about 14%; also: read at 38.3 µM for the half of the compounds with a filed dose; 0% is about no effect
* hit, by the source's call; ? = inconclusive; nt = no result given; [ ] = dose if it differs, or a comment. Only a selection was taken, and hits are over-represented in it overall.

SMILES	Shiga toxin inh	AMA1-RON2 inh	MARV entry inh	LASV entry inh	Cycloheximide cs
CCOC(=O)c1cn2nc(N3CCCCC3)ccc2n1	7	16%	?	?	24
C/C(CC(=O)Nc1cccc(C(F)(F)F)c1)=N\NC(=O)c1ccncc1	-1	64%	-7%[46.1 µM]	nt	0
Cc1cc(-c2ccc(C)c(S(=O)(=O)NCc3cccs3)c2)on1	nt	nt	nt	-28%[46.1 µM]	nt
O=C(c1ccco1)n1nc(-c2ccccc2)nc1SCc1ccccc1	31	-5%	4%	-4%	32
Cc1nc2sccn2c(=O)c1Cl	-6	-12%	25%	-9%	-2
CC(=O)c1c(C)oc2ccc(N(C(=O)Oc3ccccc3)S(=O)(=O)c3ccc(Cl)cc3)cc12	nt	nt	-5%[46.1 µM]	2%[46.1 µM]	nt
CCOc1ccccc1N1CCN(C(=O)C2c3ccccc3Oc3ccccc32)CC1	2	-15%	?	7.1µM*	3
Nc1c(N=Nc2ccccc2F)c(=O)[nH]n1-c1ccccc1	63*	0%	?	?	44*
O=C(CNC1CCCCC1)Nc1cccc([N+](=O)[O-])c1	nt	-2%	-13%[46.1 µM]	4%[46.1 µM]	nt
CN(C)c1ccc(CNC(=O)C2(C)Cc3c(-c4ccccc4)ccnc3O2)cc1 (stereo not given)	nt	28µM*	nt	nt	nt
C/C(=N\NC(=O)c1ccc(Cl)cc1)c1ccc(Br)s1	90*	9%	-33%	?	29*
COc1ccc2nc(NC(=O)Nc3ccccc3OC)sc2c1	102*	-2%	?	?	49*
Cn1c(SCC(=O)c2ccccc2)nnc1-c1ccco1	63*	25%	12%	16%	41*
Cc1ccc(C2=NN(S(=O)(=O)c3ccccc3)C(c3ccccc3O)C2)cc1 (stereo not given)	69*	-9%	?	?	20*
OCCCn1c(-c2ccccc2)csc1=Nc1ccccc1	73*	?	?	-17%	32
CCC(CC)C(=O)Nc1cccc(C(=O)Nc2nccs2)c1	-12	14%	8%	1%	3
CC(C)CCNC(=O)C(=O)Nc1ccccc1	162*	-8%	-4%[46.1 µM]	-2%	45*
CCCc1cc(C(=O)NC2CCCCC2)no1	61*	-4%	nt	nt	62*
Cc1ccc(NC(=O)c2ccccc2SCC(=O)N2CCCC2)cc1S(=O)(=O)N(C)C	4	93%	?	-15%	2
CCCCN1C(=O)/C(=C/C=C2\SCCN2C)SC1=S	67*	10µM*	-20%[46.1 µM]	1%	33*
Cc1ccc(CCNC(=O)CN2C(=O)COc3ccc(S(=O)(=O)N4CCCCCC4)cc32)cc1	nt	nt	nt	-1%[46.1 µM]	nt
CC(=NNC(=S)SCc1ccccc1)c1ccccn1	nt	-1%	0.89µM*	1.6µM*	nt
CCCc1cc(C(=O)Nc2cccc(Cl)c2C)no1	66*	11%	-2%[46.1 µM]	-24%	52*
CCOc1ccc(N(CC(=O)Nc2ccc(C)cc2)S(C)(=O)=O)cc1	66*	-5%	23%	0%	37*
Fc1ccc(/C=N/Nc2nnnn2-c2ccccc2)cc1	-6	-3%	?	-24%	-2
SMILES	Shiga toxin inh	AMA1-RON2 inh	MARV entry inh	LASV entry inh	Cycloheximide cs
C[C@H]1CN([C@@H](C)CO)S(=O)(=O)c2ccc(/C=C/c3ccccc3)cc2O[C@H]1CN(C)C(=O)NC1CCCCC1	nt	0%	nt	nt	nt
CN(C)S(=O)(=O)N1CCC(c2ccc(F)cc2)C(COc2ccc3c(c2)OCO3)C1 (stereo not given)	14	-18%	2.8µM*	?	9
CCOc1ccc(OCC)c(NS(=O)(=O)c2c(C(=O)N3CCC(C)CC3)c(C)n(C)c2C)c1	nt	nt	nt	-10%[46.1 µM]	nt
C/C(=N\NC(=O)c1c(C)nc2ccccn12)c1ccc(C(C)(C)C)cc1	4	129%	-4%[46.1 µM]	?	11
Cc1cc(CSCc2ccc(Cl)cc2)no1	24	14%	nt	nt	23*
CN(C)S(=O)(=O)c1cccc(NC(=O)C2CCN(S(=O)(=O)c3cccs3)CC2)c1	nt	17%	?	?	nt
CCN(CC)C(=O)N1CCC2CCCCC2C1CN1C(=O)C2=C(CCCC2)C1=O (stereo not given)	nt	nt	-14%	nt	nt
CCOc1ccc(N(CC(=O)Nc2cccc(Br)c2)S(C)(=O)=O)cc1	64*	-4%	nt	nt	26*
O=C(N/N=C/c1ccc(OC(=O)c2ccco2)cc1)c1ccncc1	-6	-4%	6%[46.1 µM]	-5%[46.1 µM]	-1
Cc1ccccc1CN1C(=O)c2ccccc2C1c1nnnn1C(C)C (stereo not given)	nt	4%	nt	nt	nt
COC(=O)c1nn(C)c(=O)[nH]c1=O	nt	26%	5%[46.1 µM]	10%[46.1 µM]	nt
COc1ccc(C(C(C(=O)c2ccco2)N2CCOCC2)N2CCOCC2)cc1 (stereo not given)	23*	-6%	3%	15%	23*
Cc1nn(-c2ccccc2)c(Cl)c1/C=N/NC(=O)c1ccc(CNc2ccccc2)o1	44*	-1%	15%	?	25*
COc1cc(/C=C/c2nc3ccccc3c(=O)[nH]2)ccc1OC(F)F	47	-2%	nt	nt	29*
COc1cc2ccccc2cc1C(=O)Nc1ccc(CN2CCOCC2)cc1	35	-7%	18%[46.1 µM]	nt	20*
